Reference: the supplement of paper PMC11732987, “Enantioselective OTUD7B fragment discovery through chemoproteomics screening and high-throughput optimisation” (Communications Chemistry, 2025)

Columns and labels:
Assay in all cases: log2 ratio of Biotin-Ahx-Ub-VS probe labelling (fragment/DMSO); higher = less target engagement (more negative = stronger competition), active = hit call of the paper (q ≤ 0.05, log2 ratio ≤ -1)
Conditions in all cases: compound concentration: 200 uM; treatment time: 3 h
USP42 = molecular target: T1, USP42 (UniProt Q9H9J4)
T1 sequence (whole entry): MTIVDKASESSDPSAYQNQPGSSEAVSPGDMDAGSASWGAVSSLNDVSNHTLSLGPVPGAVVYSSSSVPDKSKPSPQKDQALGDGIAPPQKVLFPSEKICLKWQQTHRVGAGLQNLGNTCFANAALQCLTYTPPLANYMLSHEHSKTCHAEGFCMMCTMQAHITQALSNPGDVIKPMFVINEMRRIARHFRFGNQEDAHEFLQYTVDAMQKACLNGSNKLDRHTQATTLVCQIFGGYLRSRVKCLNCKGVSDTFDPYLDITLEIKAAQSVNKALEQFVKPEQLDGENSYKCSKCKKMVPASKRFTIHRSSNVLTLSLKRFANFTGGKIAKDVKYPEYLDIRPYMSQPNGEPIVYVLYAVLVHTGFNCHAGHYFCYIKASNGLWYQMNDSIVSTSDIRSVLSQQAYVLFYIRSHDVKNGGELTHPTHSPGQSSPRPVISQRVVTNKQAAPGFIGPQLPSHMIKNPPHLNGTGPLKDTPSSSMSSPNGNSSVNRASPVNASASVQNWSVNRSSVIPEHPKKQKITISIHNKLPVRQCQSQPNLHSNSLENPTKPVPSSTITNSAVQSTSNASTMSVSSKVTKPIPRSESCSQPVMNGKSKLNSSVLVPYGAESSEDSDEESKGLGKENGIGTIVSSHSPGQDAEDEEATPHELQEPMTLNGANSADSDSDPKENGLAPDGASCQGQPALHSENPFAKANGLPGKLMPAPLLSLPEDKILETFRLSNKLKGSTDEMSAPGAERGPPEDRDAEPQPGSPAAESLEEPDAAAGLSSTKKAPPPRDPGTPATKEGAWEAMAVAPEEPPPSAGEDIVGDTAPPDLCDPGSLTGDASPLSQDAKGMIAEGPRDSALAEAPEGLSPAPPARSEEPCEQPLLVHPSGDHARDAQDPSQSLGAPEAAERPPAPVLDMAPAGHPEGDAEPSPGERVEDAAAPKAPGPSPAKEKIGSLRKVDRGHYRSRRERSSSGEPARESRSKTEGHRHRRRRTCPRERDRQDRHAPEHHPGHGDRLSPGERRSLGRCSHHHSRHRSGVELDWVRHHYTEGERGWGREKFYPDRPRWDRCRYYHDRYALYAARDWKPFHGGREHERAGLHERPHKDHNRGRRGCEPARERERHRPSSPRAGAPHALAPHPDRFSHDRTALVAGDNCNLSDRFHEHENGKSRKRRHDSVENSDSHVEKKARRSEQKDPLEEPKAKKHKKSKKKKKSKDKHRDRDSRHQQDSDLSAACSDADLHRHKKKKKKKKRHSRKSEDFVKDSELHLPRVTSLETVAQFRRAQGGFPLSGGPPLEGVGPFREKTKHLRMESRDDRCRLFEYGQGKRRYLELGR
Method in brief: (§1)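 In triplicate, 495 µg of HEK293T lysate per sample was incubated with fragment at 200 µM or vehicle for 3 h. Biotin-Ahx-Ub-VS was then added to 0.5 µM final for 1 h, and labelled DUBs were captured with NeutrAvidin, digested with LysC and trypsin, and measured by diaPASEF LC-MS/MS. Data are average log2 fragment/vehicle ratios by unpaired t-test from global-median-normalised Spectronaut label-free quantities, restricted to proteins with ≥2 unique peptides.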

USP46 = USP46 (UniProt P62068)
USP46, sequence (P62068 whole entry): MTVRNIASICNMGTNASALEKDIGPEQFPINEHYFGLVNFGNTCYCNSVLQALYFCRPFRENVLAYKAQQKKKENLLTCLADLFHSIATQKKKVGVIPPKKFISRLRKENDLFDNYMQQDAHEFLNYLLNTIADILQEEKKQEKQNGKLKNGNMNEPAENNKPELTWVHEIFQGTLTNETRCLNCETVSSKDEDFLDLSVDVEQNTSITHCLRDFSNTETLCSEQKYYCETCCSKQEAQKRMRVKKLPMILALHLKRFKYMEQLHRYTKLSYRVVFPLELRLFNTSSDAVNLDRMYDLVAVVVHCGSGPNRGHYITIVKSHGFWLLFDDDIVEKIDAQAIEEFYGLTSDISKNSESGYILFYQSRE
Method in brief: as §1

USP47 = molecular target: T2, USP47 (UniProt Q96K76)
T2 sequence (whole entry): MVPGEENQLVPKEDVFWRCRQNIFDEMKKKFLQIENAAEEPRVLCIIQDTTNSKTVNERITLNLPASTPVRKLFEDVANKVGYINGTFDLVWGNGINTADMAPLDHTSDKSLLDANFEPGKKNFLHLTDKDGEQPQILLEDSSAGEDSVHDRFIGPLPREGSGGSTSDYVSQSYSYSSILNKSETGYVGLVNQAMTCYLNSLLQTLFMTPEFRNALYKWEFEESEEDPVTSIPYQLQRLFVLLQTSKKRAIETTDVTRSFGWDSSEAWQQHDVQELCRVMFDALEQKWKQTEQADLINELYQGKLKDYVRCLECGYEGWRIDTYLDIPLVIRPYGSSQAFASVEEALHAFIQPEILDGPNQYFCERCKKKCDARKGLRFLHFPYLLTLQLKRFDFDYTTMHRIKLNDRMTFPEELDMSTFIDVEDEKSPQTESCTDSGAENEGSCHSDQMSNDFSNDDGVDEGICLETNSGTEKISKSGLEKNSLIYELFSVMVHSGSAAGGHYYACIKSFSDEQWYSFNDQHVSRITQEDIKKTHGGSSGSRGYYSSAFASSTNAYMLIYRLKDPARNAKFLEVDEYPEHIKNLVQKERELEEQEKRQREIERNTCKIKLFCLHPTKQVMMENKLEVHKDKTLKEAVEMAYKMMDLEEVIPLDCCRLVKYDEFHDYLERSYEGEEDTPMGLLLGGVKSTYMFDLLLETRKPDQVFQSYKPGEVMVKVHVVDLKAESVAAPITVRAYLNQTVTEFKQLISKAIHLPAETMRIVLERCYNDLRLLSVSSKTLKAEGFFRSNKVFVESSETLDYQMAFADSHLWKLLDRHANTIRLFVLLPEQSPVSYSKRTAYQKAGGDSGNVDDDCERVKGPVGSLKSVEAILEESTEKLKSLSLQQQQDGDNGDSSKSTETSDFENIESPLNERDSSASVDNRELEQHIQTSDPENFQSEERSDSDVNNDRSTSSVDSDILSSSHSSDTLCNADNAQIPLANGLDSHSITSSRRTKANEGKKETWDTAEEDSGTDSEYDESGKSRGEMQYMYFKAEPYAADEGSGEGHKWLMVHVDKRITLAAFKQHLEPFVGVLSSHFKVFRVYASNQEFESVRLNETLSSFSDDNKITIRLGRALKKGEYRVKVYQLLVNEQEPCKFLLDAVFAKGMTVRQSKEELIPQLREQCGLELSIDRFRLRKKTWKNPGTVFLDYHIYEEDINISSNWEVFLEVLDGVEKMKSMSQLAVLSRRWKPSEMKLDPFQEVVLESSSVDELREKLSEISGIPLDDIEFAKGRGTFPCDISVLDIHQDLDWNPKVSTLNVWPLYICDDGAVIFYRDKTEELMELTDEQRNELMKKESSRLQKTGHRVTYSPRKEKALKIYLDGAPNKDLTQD
Method in brief: as §1

USP48 = molecular target: T3, USP48 (UniProt Q86UV5)
T3 sequence (whole entry): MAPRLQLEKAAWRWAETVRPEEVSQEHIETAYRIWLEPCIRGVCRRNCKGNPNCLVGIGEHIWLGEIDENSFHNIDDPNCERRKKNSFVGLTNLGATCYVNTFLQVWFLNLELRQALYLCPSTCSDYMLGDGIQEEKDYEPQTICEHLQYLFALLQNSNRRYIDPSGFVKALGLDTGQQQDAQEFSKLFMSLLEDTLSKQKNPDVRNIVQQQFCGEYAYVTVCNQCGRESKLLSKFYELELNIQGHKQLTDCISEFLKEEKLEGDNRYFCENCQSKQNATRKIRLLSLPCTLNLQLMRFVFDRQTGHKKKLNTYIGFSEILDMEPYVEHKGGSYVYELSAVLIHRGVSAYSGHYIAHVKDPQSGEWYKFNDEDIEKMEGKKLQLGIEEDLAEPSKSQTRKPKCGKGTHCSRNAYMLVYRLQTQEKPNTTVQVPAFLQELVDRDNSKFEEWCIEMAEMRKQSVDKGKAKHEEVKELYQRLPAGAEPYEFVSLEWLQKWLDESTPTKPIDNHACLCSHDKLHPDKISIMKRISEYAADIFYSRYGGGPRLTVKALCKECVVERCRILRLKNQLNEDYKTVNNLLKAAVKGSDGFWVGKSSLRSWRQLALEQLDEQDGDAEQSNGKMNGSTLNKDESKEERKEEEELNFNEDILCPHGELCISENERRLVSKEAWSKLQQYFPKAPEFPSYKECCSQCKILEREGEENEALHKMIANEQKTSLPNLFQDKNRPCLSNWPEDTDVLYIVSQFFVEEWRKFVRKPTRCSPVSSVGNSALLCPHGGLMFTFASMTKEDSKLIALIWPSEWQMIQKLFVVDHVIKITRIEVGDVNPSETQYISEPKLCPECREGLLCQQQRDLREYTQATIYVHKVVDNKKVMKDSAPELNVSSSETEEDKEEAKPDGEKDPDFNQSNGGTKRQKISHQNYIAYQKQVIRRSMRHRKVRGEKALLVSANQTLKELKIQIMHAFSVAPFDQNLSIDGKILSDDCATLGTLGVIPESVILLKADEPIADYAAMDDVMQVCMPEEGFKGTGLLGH
Method in brief: as §1

USP5 = molecular target: T4, USP5 (UniProt P45974)
T4 sequence (whole entry): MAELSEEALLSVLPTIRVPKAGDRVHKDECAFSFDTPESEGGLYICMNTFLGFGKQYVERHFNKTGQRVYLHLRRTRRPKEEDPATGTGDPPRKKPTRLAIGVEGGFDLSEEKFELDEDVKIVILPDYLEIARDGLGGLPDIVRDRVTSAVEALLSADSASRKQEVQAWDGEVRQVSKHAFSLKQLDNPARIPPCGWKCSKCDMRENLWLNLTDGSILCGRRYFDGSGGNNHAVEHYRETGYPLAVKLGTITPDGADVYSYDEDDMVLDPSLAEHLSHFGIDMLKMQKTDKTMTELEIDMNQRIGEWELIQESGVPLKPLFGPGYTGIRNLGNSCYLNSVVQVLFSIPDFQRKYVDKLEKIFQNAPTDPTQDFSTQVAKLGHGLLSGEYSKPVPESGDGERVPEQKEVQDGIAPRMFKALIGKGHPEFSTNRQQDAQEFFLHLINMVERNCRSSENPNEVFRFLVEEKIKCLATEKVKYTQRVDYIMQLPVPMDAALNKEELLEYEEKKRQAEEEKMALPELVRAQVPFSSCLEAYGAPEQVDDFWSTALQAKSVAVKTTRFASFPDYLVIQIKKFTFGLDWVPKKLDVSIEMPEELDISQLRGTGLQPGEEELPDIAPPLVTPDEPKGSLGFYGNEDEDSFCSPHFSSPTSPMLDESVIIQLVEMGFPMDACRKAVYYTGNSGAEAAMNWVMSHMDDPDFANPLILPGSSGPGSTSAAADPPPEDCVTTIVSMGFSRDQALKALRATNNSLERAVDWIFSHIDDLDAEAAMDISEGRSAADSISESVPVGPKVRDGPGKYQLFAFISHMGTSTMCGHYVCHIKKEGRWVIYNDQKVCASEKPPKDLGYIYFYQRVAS
Method in brief: as §1

USP54 = USP54 (UniProt Q70EL1)
USP54, sequence (Q70EL1 whole entry): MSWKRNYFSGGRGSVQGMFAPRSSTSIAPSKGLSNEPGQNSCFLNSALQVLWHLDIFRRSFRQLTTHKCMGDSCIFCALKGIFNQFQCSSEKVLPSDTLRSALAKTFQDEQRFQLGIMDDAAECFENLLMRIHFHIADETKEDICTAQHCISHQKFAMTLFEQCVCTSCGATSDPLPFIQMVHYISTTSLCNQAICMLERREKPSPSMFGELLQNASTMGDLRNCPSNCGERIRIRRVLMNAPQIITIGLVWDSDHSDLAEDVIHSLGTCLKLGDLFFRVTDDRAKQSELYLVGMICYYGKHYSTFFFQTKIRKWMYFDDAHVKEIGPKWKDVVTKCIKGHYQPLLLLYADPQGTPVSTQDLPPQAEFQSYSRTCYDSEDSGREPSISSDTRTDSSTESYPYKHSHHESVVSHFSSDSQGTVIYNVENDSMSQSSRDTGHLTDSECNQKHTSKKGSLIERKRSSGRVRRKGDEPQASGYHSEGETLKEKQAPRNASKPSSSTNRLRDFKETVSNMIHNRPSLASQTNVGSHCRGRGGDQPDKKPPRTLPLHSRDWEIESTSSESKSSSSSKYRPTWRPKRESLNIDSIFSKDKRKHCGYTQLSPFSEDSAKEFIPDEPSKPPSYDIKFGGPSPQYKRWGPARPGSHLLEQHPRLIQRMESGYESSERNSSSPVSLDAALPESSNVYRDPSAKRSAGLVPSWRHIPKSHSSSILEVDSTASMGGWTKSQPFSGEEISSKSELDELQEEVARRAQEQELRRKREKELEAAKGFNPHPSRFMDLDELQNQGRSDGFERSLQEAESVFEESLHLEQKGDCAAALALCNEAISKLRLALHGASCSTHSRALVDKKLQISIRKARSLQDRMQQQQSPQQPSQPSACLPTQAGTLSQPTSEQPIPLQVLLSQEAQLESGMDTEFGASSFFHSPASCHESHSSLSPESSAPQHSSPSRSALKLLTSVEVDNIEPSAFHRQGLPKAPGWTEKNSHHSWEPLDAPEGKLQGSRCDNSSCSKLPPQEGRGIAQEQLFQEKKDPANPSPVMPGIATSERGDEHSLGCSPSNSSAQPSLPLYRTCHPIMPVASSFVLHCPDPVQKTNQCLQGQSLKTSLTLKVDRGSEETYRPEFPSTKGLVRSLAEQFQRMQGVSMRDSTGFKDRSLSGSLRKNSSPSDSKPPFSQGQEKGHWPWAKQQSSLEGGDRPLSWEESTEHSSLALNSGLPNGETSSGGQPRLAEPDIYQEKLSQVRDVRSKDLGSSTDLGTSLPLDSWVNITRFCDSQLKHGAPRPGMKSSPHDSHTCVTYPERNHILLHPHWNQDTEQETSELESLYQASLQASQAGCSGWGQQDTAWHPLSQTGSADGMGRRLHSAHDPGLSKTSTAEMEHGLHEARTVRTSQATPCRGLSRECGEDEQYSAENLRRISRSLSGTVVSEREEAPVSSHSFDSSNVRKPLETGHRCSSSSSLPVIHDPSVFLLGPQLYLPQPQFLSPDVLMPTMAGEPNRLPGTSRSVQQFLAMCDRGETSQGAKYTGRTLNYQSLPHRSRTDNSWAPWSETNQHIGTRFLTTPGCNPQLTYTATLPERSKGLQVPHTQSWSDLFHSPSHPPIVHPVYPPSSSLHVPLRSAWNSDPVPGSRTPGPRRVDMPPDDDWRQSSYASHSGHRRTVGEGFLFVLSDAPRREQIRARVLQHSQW
Method in brief: as §1

USP7 = USP7 (UniProt Q93009)
USP7, sequence (Q93009 whole entry, looked up): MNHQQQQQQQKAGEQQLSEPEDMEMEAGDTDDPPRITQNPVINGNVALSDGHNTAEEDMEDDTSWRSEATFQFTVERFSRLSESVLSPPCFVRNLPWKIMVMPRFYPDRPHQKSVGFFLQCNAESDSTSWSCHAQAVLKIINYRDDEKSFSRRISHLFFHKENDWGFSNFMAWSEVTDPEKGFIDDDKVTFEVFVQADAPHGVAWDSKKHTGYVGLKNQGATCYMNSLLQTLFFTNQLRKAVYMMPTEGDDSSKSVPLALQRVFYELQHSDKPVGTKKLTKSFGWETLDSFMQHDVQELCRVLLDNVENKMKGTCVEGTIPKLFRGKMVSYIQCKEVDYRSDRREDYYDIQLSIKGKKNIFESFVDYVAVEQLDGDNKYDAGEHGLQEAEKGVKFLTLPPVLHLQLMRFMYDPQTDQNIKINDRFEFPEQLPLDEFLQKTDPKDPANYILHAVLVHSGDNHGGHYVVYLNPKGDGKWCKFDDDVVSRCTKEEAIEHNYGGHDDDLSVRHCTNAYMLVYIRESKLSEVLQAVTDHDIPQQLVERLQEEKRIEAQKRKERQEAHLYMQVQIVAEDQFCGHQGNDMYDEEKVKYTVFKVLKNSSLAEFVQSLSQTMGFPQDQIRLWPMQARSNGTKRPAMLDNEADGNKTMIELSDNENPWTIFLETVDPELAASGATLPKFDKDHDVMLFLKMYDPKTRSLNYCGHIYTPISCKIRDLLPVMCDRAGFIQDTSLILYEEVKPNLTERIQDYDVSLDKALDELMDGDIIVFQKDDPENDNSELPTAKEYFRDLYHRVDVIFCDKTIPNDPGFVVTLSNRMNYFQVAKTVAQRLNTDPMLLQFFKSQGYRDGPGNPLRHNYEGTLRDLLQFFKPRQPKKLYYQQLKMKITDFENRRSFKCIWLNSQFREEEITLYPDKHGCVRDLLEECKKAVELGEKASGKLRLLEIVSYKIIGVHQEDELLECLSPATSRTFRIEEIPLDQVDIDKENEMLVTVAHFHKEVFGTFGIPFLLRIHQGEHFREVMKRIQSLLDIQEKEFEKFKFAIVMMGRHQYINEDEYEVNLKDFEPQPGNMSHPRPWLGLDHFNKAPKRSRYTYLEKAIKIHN
Method in brief: as §1

USP8 = molecular target: T5, USP8 (UniProt P40818)
T5 sequence (whole entry): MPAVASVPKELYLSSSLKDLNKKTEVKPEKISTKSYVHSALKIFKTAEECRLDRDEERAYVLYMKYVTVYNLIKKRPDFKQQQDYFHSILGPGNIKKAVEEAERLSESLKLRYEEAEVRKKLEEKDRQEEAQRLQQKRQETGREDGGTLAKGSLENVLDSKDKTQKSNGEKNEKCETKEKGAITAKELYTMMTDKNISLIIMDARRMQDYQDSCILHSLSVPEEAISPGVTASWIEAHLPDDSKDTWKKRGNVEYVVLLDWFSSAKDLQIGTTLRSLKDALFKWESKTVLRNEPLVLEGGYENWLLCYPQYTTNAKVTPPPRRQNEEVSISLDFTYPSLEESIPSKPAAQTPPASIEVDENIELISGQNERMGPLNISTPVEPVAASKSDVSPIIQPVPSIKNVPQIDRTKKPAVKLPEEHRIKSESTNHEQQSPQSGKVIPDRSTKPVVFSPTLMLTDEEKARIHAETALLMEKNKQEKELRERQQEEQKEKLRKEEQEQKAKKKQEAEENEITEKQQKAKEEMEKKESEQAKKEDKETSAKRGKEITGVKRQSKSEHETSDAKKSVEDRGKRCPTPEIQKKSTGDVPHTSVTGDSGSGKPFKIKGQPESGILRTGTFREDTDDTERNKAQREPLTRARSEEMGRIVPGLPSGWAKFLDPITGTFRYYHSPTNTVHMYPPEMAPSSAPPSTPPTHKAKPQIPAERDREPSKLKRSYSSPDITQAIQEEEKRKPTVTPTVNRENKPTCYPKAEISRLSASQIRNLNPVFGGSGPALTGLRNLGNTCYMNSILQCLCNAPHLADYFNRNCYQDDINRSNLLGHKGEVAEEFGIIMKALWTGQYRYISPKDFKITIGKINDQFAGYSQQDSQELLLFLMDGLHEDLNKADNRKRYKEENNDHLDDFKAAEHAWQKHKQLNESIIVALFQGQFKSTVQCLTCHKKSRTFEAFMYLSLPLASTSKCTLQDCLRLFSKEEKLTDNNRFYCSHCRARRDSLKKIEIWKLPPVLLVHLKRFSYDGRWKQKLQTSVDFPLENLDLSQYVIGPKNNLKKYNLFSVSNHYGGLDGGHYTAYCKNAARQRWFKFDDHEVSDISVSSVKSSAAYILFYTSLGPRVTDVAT
Method in brief: as §1

Measured: log2 ratio of Biotin-Ahx-Ub-VS probe labelling

Cc1ccn2cc(CNC(=O)CCl)nc2c1.Cl
inactive: USP42 0.192 | USP46 -0.0106 | USP47 -0.5 | USP48 -0.153 | USP5 0.0336 | USP54 0.581 | USP7 -0.341 | USP8 -0.325
